# About 300 (0.45%) of roughly 67,000 compounds showed an effect of 50% or more. This excerpt belongs to a sample that is enriched for strong results.
# Molecular target: Polyketide synthase Pks13 (Mycobacterium tuberculosis (strain ATCC 25618 / H37Rv)) (UniProt I6X8D2)
# Assay: Mycobacterium tuberculosis Polyketide synthase 13 Thioesterase (PKS13)
# Type: functional
# Set-up: scale not given: in the data most compounds retested in dose-response had high values
# Conditions: 30 µM
# Chain of Polyketide synthase Pks13 (Mycobacterium tuberculosis (strain ATCC 25618 / H37Rv)) (I6X8D2 whole entry): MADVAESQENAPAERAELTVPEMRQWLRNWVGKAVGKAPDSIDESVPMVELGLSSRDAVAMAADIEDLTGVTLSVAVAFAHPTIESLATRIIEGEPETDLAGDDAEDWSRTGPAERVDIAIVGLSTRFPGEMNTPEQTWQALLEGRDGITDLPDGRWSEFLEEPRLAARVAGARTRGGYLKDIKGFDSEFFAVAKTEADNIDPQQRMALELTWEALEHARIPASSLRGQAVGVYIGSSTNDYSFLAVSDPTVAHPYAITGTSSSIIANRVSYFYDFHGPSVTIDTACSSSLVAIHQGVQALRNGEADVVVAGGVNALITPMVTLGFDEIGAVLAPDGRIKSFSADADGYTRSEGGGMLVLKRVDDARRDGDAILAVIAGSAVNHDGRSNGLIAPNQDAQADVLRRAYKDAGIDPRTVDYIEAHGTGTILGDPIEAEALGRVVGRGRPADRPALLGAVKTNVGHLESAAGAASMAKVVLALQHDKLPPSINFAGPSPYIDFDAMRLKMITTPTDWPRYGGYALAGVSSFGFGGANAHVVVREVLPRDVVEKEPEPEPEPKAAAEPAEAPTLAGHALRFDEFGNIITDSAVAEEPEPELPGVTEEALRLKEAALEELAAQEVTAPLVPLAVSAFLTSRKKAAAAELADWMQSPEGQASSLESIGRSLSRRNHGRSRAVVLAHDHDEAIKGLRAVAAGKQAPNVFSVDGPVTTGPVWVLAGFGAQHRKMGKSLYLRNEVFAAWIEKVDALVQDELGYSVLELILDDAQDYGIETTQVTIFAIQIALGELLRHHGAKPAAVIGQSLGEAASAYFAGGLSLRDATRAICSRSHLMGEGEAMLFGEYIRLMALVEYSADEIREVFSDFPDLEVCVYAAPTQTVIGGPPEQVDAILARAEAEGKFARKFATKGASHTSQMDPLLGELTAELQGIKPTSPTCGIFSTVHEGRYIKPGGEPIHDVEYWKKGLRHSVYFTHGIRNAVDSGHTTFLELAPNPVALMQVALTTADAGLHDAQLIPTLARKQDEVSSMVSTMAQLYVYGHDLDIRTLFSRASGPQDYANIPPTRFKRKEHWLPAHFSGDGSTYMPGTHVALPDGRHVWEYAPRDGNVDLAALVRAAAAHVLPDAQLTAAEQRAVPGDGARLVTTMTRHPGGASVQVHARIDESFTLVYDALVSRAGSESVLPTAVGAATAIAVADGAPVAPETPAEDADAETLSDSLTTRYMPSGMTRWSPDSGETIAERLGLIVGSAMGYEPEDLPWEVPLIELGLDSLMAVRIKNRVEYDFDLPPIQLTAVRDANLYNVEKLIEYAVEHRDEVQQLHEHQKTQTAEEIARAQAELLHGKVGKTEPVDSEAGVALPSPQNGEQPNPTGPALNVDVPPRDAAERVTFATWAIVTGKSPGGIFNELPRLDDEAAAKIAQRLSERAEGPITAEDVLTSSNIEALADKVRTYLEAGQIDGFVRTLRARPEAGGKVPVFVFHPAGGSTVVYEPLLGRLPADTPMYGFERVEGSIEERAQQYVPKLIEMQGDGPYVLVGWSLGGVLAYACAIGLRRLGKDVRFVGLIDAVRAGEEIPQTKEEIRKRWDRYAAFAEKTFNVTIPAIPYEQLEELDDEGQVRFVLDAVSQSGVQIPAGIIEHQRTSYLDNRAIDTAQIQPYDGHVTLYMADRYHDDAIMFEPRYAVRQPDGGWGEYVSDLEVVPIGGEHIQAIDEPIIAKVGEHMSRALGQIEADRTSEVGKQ
row,Compound,Percent Effect
1,O=C(CC1CCCC1)N1C[C@H](Oc2cccnc2)[C@H]2OCCC[C@H]21,-7.32%
2,O=C(c1cnccn1)N1C[C@@H]2CC[C@H](C1)N(S(=O)(=O)c1cccnc1)C2,56.1%
3,Cc1cc(NCCO)nc(-c2ccccc2O)n1,19.7%
4,Cc1ccc(CC(=O)N2CC[C@@H]3NC(=O)CC[C@@H]32)cc1,-1.54%
5,CC(C)c1cc(N2CC[C@H](F)C2)n2nccc2n1,-11.1%
6,CN1CCCC[C@@H]2[C@H]1[C@@H](c1ccccc1)CCN2C(=O)c1ccccc1,-32%
7,Nc1cc(C(=O)NCC2CCN(Cc3ccncc3F)C2)ccn1 (stereo not drawn),141%
8,O=C1CO[C@H]2CN(Cc3cccnc3)C[C@H]2N1,0.623%
9,CCc1nc(C)c(C(=O)N2C[C@H]3CC[C@@H]2CN(S(=O)(=O)N(C)C)C3)s1,-18.5%
10,Cc1ncsc1CN1C[C@H](C(=O)NCC2CC2)[C@@H]2CCO[C@@H]2C1,-19.8%
11,O=C(CSc1ccccn1)N1C[C@H]2CC[C@@H]1CN(Cc1cscn1)C2,-9.36%
12,CCc1ccccc1CN1CCN(Cc2ncc[nH]2)[C@H]2CS(=O)(=O)C[C@H]21,-16.6%
13,Cc1cc(CN2C[C@@H]3COC[C@H](C(=O)N4CCCCO4)[C@@H]3C2)oc1C,-10.7%
14,COC[C@H]1CC[C@H]2[C@H](CCN2S(=O)(=O)c2ccccc2)O1,4.33%
15,COc1ccc(CN2C[C@@H]3OCCN(c4ncccn4)[C@@H]3C2)cc1,-27.4%
16,Cc1nn(C)cc1-c1cc(C(F)F)n2nc(CCC(=O)O)nc2n1,16.4%
17,CSc1nccc(N2CCC3(CCCN(CC4CC4)C3)C2)n1 (stereo not drawn),-0.995%
18,CC(C)N1CCCC(c2cc(C(F)(F)F)nc3nccn23)C1 (stereo not drawn),24.5%
19,Cc1cc(NCc2cccc(C#N)c2)ccc1C(=O)N(C)C,-4.66%
20,CCN1CC(C(=O)N2CCN(c3nsc4ccccc34)CC2)CCC1=O (stereo not drawn),105%
21,CC(NC(=O)N1CCC(CC(N)=O)CC1)c1csc2ccccc12 (stereo not drawn),-11.9%
22,COc1ccc2nc(C3CC3)cc(C(=O)NCc3ncnn3C)c2c1,-6.17%
23,O=C(C[C@H]1[C@H]2CN(c3ncccn3)C[C@@H]12)Nc1cccnc1,-4.86%
24,Cc1ccoc1C(=O)N1C[C@@H]2COC[C@]2(CNS(C)(=O)=O)C1,-15.4%
25,c1cnc(N2CCOCC3(CCCN(CC4CC4)C3)C2)cn1 (stereo not drawn),2.73%
26,Cc1ccc(-c2ncc(C(=O)NCCNc3ncccn3)s2)c(C)c1,70.6%
27,CCOCC(=O)N1C[C@H]2CN(CC3CC3)C(=O)[C@H]2C1,-37.5%
28,CC(=O)N1CCC(NC(=O)c2cc(Cl)ccc2O)CC1,95.8%

# Reference: ChEMBL document CHEMBL3988442, “University of Dundee, Small-Polar-MMV Screening Library” (2021)
